Data on 3 sequences can be found in article PMC7862700, “An all-to-all approach to the identification of sequence-specific readers for epigenetic DNA modifications on cytosine”.

What all share (experiment): DAPPL (digital affinity profiling via proximity ligation, sequencing); 10 mM Tris-HCl pH 7.5, 50 mM NaCl, 1 mM DTT, 4% glycerol, room temperature, 30 min; GST-TFs on glutathione beads, 16-mer random dsDNA library, 0.1% formaldehyde crosslink after washing; high values mean tight binding
Details in all cases: protein: recombinant; tags: N-terminal GST; dsDNA, one strand shown

One assay has as its target T1, ERG (Homo sapiens, UniProt P11308 1-479).
T1 sequence: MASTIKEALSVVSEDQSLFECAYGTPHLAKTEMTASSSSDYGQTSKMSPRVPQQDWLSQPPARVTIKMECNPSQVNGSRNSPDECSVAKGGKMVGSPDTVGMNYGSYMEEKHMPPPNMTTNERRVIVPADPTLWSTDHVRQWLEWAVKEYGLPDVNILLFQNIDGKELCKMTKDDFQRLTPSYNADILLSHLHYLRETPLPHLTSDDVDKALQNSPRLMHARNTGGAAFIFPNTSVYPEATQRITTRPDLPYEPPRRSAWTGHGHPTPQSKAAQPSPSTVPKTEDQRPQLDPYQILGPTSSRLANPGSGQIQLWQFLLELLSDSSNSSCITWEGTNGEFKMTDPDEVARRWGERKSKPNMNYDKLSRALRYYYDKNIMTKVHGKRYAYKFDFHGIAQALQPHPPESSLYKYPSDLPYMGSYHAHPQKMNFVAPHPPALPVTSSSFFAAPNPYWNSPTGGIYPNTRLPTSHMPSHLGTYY
The essentials:
(§1)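 Human transcription factors carrying a GST fusion were produced in yeast, bound to glutathione beads, tagged with DNA barcodes and pooled together with a tag-only sample. Each pool was held with 200 nmole of a random double-stranded 16-mer DNA library in Tris/NaCl/DTT/glycerol buffer for 30 min at room temperature, then washed, crosslinked in 0.1% formaldehyde, proximity-ligated with BsaI/T4 ligase (1 h, 37 °C), PCR-amplified and sequenced on an Illumina NextSeq500. Binding signal is the read frequency of each hexamer for a given factor divided by its frequency in the tag-only sample.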

A further assay deals with T2, ELK4 (Homo sapiens, UniProt P28324-2 1-405).
T2 sequence: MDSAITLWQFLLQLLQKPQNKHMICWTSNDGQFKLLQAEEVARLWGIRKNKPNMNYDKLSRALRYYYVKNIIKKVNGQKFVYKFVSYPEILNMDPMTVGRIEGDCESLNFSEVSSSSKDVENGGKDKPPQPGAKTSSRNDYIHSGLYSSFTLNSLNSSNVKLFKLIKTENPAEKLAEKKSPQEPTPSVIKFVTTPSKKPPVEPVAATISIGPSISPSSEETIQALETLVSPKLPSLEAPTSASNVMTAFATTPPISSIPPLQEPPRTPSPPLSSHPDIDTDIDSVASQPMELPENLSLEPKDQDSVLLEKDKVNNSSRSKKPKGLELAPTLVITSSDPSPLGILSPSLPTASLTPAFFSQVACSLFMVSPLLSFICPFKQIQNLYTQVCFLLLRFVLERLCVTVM
The method, boiled down: as §1

The target of a further assay is T3, ETV3L (Homo sapiens, UniProt Q6ZN32 1-361).
T3 sequence: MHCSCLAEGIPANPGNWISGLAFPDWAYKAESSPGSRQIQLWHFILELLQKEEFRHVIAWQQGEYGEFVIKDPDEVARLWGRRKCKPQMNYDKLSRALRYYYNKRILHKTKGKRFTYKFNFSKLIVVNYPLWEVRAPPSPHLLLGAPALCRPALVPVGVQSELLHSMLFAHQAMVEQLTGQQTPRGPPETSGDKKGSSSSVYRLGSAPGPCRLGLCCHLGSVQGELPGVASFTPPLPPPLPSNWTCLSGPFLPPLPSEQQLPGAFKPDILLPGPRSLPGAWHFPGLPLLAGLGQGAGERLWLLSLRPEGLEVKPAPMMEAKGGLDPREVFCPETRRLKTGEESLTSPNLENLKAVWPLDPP
The method, boiled down: as §1

The next assay addresses T4, ETV7 (Homo sapiens, UniProt Q9Y603 1-341).
T4 sequence: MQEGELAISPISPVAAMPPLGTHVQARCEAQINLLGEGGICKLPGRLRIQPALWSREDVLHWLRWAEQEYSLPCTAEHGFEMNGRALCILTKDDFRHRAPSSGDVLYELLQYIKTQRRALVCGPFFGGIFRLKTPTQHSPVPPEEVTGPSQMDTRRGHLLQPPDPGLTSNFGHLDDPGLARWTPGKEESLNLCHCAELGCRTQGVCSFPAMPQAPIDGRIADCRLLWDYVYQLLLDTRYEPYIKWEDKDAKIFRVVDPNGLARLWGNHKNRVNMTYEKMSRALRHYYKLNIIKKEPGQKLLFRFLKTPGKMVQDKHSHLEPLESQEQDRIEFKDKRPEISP
The method, boiled down:
as §1

The target of a further assay is T5, ELK1 (Homo sapiens, UniProt P19419 1-428).
T5 sequence: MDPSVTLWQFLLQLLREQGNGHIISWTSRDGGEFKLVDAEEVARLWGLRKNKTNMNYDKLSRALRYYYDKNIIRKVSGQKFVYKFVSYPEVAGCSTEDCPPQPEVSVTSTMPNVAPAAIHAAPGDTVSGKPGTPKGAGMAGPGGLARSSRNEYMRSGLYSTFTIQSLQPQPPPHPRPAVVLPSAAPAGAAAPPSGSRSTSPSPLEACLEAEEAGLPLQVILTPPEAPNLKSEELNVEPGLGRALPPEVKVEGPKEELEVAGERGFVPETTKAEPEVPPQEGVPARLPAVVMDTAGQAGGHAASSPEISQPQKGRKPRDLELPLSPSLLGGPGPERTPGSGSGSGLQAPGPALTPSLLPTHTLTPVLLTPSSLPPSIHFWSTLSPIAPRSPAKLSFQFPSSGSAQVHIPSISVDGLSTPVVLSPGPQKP
The method, boiled down: as §1

For a further assay, the target named is T6, GABPA (Homo sapiens, UniProt Q06546 1-454).
T6 sequence: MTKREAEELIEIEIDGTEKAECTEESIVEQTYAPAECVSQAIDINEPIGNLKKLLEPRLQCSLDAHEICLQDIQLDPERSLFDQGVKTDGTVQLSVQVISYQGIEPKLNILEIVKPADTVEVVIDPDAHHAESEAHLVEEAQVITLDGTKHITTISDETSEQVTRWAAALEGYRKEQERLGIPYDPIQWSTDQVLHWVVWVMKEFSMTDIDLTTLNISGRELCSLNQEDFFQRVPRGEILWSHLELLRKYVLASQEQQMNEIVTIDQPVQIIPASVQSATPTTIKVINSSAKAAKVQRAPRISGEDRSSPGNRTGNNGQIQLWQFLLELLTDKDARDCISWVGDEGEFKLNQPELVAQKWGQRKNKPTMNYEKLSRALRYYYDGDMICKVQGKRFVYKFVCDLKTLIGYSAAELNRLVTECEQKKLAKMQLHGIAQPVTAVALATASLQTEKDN
The method, boiled down: as §1

The target of another assay is T7, ELF3 (Homo sapiens, UniProt P78545 1-371).
T7 sequence: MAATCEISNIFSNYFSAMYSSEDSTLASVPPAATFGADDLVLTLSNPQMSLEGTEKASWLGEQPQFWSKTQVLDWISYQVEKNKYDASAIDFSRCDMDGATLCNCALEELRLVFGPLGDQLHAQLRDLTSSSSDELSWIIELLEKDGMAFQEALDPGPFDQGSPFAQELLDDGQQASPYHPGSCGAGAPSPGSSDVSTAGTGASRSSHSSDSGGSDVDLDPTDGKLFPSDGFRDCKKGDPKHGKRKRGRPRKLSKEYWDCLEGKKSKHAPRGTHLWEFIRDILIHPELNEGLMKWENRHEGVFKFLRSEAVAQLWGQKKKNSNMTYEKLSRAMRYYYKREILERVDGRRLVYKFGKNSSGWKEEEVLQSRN
The method, boiled down: as §1

Another assay has as its target CRX (Homo sapiens, UniProt O43186 1-299). The method, boiled down:
as §1

In a further assay the target is ETV1 (Homo sapiens, UniProt P50549 1-477). The method, boiled down: as §1
In the next assay the target is T8, ERF (Homo sapiens, UniProt P50548 1-548).
T8 sequence: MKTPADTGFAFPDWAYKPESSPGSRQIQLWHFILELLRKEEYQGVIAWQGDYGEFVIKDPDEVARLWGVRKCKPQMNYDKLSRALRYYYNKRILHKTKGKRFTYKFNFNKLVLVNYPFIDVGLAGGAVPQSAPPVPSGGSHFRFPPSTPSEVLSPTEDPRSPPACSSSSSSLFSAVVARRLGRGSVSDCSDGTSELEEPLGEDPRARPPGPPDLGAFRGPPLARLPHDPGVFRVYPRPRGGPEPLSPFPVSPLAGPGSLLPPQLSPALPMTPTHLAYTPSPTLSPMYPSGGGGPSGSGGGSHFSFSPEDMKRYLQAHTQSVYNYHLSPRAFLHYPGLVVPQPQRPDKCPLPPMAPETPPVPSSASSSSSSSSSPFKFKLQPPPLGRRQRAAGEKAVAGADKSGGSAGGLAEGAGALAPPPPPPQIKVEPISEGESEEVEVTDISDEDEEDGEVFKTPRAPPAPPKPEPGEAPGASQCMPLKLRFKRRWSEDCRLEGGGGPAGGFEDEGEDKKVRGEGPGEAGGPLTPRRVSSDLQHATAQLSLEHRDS
The method, boiled down:
as §1

For the next assay, the target named is T9, SPDEF (Homo sapiens, UniProt O95238 1-335).
T9 sequence: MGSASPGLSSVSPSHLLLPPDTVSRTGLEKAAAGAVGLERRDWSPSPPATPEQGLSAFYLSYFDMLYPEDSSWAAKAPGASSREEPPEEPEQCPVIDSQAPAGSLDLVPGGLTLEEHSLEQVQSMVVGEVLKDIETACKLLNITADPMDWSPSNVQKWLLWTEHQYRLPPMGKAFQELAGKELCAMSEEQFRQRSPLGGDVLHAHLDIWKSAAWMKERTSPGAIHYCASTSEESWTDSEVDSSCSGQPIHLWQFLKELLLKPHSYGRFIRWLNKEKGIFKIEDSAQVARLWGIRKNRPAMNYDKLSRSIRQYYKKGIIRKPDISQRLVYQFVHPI
The method, boiled down:
as §1

Another assay deals with T10, ELF5 (Homo sapiens, UniProt Q9UKW6-2 1-255).
T10 sequence: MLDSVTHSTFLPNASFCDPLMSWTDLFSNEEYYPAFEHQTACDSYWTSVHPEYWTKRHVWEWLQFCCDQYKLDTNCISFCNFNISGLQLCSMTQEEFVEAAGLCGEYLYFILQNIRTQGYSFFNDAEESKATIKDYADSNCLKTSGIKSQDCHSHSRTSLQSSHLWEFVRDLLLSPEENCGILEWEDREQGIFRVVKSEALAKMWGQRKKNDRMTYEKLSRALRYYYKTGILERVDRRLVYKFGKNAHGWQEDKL
The essentials:
as §1

The target in a further assay is ETV6 (Homo sapiens, UniProt P41212 1-452). The essentials: as §1
Chain of ETV6 (P41212 whole entry): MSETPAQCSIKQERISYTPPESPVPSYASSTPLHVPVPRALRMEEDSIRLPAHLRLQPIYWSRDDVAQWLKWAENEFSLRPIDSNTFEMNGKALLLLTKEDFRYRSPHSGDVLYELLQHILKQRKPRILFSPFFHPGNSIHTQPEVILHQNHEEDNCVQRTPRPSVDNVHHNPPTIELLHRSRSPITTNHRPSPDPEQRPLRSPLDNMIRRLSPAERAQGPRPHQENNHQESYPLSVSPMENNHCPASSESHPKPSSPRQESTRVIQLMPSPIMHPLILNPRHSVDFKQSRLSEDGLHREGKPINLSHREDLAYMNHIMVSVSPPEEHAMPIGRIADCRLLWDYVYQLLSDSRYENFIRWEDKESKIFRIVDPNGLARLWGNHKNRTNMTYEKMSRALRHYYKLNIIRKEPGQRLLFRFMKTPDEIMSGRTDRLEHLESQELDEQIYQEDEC

Chain of CRX (O43186 whole entry): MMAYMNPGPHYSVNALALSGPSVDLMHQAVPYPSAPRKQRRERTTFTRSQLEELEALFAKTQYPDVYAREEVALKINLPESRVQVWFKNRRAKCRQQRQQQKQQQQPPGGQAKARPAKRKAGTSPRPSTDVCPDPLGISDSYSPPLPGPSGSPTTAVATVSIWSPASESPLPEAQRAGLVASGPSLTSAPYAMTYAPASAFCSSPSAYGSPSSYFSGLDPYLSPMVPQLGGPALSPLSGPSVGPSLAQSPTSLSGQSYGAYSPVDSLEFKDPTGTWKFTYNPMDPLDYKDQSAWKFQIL
Chain of ETV1 (P50549 whole entry): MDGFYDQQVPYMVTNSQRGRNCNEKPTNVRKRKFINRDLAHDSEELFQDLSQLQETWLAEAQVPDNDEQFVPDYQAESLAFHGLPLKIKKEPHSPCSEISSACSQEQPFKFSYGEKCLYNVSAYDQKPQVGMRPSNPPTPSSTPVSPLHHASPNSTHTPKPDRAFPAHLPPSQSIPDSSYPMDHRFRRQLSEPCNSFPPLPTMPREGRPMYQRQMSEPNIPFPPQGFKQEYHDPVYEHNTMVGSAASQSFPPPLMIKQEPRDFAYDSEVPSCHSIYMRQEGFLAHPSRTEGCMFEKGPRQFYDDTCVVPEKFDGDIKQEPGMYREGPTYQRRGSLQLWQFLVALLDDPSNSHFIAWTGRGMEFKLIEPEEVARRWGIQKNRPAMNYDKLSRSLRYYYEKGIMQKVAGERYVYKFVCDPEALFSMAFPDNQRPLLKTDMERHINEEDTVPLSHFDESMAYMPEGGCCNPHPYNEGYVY

On to GTCATT, for which the binding signal with ERG is 1.03 fold enrichment (6-mer frequency, TF over GST control); with ELK4 it was 1.03 fold enrichment (6-mer frequency, TF over GST control); with ETV3L it was 1.01 fold enrichment (6-mer frequency, TF over GST control); with ETV7, 1.01 fold enrichment (6-mer frequency, TF over GST control).

In the case of AGGTAA, the binding signal with ELK1 was 1.03 fold enrichment (6-mer frequency, TF over GST control); with GABPA, 1.02 fold enrichment (6-mer frequency, TF over GST control); with ELF3, 1.11 fold enrichment (6-mer frequency, TF over GST control); with CRX it was 1.14 fold enrichment (6-mer frequency, TF over GST control); with ETV1, 1.02 fold enrichment (6-mer frequency, TF over GST control); in the assay with ERF, 1.06 fold enrichment (6-mer frequency, TF over GST control). For the same sequence, the binding signal is 1 fold enrichment (6-mer frequency, TF over GST control) with SPDEF; 1.01 fold enrichment (6-mer frequency, TF over GST control) with ELF5; 1.02 fold enrichment (6-mer frequency, TF over GST control) in the assay with ETV6.

In the case of GTTGTG, the binding signal in the assay with ELK4 is 1.07 fold enrichment (6-mer frequency, TF over GST control); with ETV3L, 1.02 fold enrichment (6-mer frequency, TF over GST control).
